Sm TGR inh: qHTS Assay for the Inhibitors of Schistosoma Mansoni Peroxiredoxins; Schistosoma mansoni thioredoxin glutathione reductase (TGR), Q962Y6; purified TGR, DTNB reduction, TNB absorbance 405 nm; Potency, µM (doses to about 114 µM), most hits filed as inhibitors; actives 3% (n = 360,000); AID 485364, 2010; also: nearly all actives have a fitted effect of over 60% in size
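TGR 20 nM + NADPH 100 uM (dispensed conc.), cpd preinc 15 min RT; start with NADPH (500 uM addition) then DTNB (15 mM addition). Kinetic TNB absorbance, 405 nm filter. Four-parameter Hill fit across titration.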
LmPK inh: qHTS Assay for Inhibitors of Leishmania Mexicana Pyruvate Kinase (LmPK) | Potency, µM (doses to about 57.5 µM), hits mostly inhibitors | Q27686 | actives 0.37% (n = 290,000) | purified LmPK, Kinase-Glo ATP luminescence, 1 h
Target sequence (Q27686 whole entry, looked up): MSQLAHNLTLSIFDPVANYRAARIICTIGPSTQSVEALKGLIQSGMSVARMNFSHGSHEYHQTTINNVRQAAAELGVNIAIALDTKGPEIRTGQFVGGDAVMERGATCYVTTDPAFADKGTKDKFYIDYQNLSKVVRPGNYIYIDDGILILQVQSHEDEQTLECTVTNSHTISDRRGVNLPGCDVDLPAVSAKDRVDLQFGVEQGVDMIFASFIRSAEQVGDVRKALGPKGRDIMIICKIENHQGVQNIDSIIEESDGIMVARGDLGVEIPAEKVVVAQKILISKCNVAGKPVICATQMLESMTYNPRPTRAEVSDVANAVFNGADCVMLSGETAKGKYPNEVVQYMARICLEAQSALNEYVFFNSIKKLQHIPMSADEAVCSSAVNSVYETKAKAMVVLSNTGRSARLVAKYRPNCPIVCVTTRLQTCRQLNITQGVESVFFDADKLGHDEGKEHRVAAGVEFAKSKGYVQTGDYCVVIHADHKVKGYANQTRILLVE
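Pyruvate kinase activity monitored as ATP production (luciferase luminescence). Conditions: 0.1 nM enzyme, 0.5 mM PEP, 0.1 mM ADP, 1 h, RT; normalized against uninhibited and no-enzyme wells.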
AMA1-RON2 inh: qHTS for Inhibitors of AMA1-RON; Towards Development of Antimalarial Drug Lead: Primary Screen. Plasmodium falciparum AMA1 (3D7) - RON2 peptide interaction. AlphaScreen AMA1-biotinylated RON2 peptide binding. Potency, µM (top dose mostly 58.2 µM), usual class: inhibitors. actives 0.2% (n = 360,000); also: nearly all actives have a fitted effect of over 45% in size
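AMA1 (3D7) with his tag at 25 nM final met compounds first, then biotinylated RON2 peptide at 25 nM; detection used donor plus acceptor beads, 10 µg/mL apiece, read by AlphaScreen after 30 min at room temperature.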
RE007 growth inh: qHTS Assay for Inhibitors of the HIV-1 protein Vpr. S. pombe RE007 Vpr strain, BacTiter-Glo ATP luminescence, 24 h. Potency, µM (titrated, usually from 92.2 µM), most hits filed as inhibitors. actives 0.21% (n = 360,000). AID 651644, 2012; active = well fitted falling curve with a large enough effect; inconclusive = small, poorly fitted or top-dose-only effect; inactive = no such curve, though single readings can be large or run the other way; also: nearly all actives have a fitted effect of over 50% in size
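Fission yeast RE007 carrying one integrated HIV-1 vpr copy, seeded at OD 0.01 in PMG+AL medium with 23 nL pinned compound. Grown 24 h at 30 degrees; viability read by BacTiter-Glo luminescence after 5 min.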
Tb PYK inh: qHTS of Trypanosoma Brucei Inhibitors; actives 0.12% (n = 410,000); Potency, µM (titrated, usually from 76.8 µM), most hits filed as inhibitors; TbPYK enzyme, Kinase-Glo Plus ATP luminescence, 45 min; also: nearly all actives have a fitted effect of over 50% in size
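TbPYK + substrate in 50 mM TEA pH 7.2, 100 mM KCl, 10 mM MgCl2, 0.05% BSA, 0.01% Tween-20; cpd pinned; ADP 130 uM final; 45 min RT; Kinase-Glo Plus 10 min; luminescence endpoint.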
A number is an active result; 0 = inactive; ? = inconclusive; - = no result shown; [ ] = remark or other dose. A selection: hits, their analogues and other compounds. The true share with any hit is near 3.2%. Unless noted, calls follow the shape of the dose curve; as a rule, active = well fitted curve in the direction sought with a large enough effect; inconclusive = small, poorly fitted or top-dose-only effect, or another doubt; inactive = no such curve, though single readings can be large; an effect the other way counts as inactive or inconclusive.

SMILES	Sm TGR inh	LmPK inh	AMA1-RON2 inh	RE007 growth inh	Tb PYK inh
CC(=O)OCCNc1cc(Sc2nc3ccccc3[nH]2)c2nonc2c1[N+](=O)[O-]	0.316µM	0	0	0	0
COc1ccc(S(=O)(=O)NCCSCc2ccco2)cc1Cl	31.6µM	0	0	0	0
O=C(N/N=C/c1ccc([N+](=O)[O-])o1)c1ccncc1	?	0	0	0	0
Cc1ccccc1S(=O)(=O)NC1OC(=O)C(Cl)=C1Cl (stereo not drawn)	3.2µM	0	0	0	0
O=c1c2cc(NC(=S)NCc3cccnc3)ccc2nc2n1CCCCC2	56.2µM	0	0	0	0
O=C1c2cccc3cccc(c23)C(=O)C1(O)O	-	-	0	0	7.1µM
Cc1cc(Br)c(NC(=O)CCl)c(Br)c1	32µM	0	0	0	0
O=[N+]([O-])c1c(Nc2ccccc2O)cc(Cl)c2nonc12	0.63µM	0	0	0	0
O=C(O)C1C2C=CC3(CN(Cc4ccco4)C(=O)C13)O2 (stereo not drawn)	?	0	0	0	0
Cc1ccc(/C(O)=C2/C(=O)C(=O)N(CCN3CCOCC3)C2c2ccccn2)cc1 (stereo not drawn)	25µM	0	0	0	0
CCN(CC)S(=O)(=O)c1ccc(NN=C(C#N)C#N)cc1	7.9µM	0	0[11.6 µM]	0	0
CN(C)c1ccc(CC(=O)N2CCCC(c3cc(C(=O)Nc4ccc(C(C)(C)C)cc4)no3)C2)cc1 (stereo not drawn)	-	-	13µM	0	0
O=C(NCc1cccc(F)c1)c1ccc(-n2cnc3cccnc32)cc1	0	-	-	-	0[15.4 µM]
COc1cccc(NC(=O)Cn2c(=O)n(-c3ccc(C)cc3)c(=O)c3ccccc32)c1	0	-	-	-	0
Cc1ccc(C)c(N(CC(=O)NCCSCc2ccco2)S(C)(=O)=O)c1	20µM	0	0	0	0
O=C(O)CCc1ccc(-c2ccc(Br)cc2)n1-c1ccccc1O	0	-	-	-	0
CC(=O)Nc1ccc(C(=O)CCl)cc1	13µM	-	0	0	0
N#C/C(=C/c1ccc(N2CCOCC2)o1)c1nc2ccccc2[nH]1	?	0	0	0	0
Cc1ccc(C)n1-c1cccc(S(=O)(=O)N2CCOCC2)c1	35.5µM	0	0	0	0
Cc1nc2ccccn2c1C(=O)N/N=C/c1ccc([N+](=O)[O-])o1	14µM	0	?	0	0
O=C(N/N=C/C=C/c1ccco1)c1ccncc1	28µM	0	0	0	0
COc1cc(NC(=S)Nc2cccnc2)cc(OC)c1	45µM	0	0	0	0
COC(CNC(=O)c1ccc2c3c(onc13)-c1ccccc1C2=O)OC	13µM	0	0	?	0
N#CC1=C(N)OC2=C(C(=O)CCC2)C1c1ccccc1 (stereo not drawn)	0	0	0	0	0
COc1ccccc1CNC(=O)CN1C(=O)COc2ccc(S(=O)(=O)N3CCC(C)CC3)cc21	0	-	-	-	0
SMILES	Sm TGR inh	LmPK inh	AMA1-RON2 inh	RE007 growth inh	Tb PYK inh
C=CCOc1ccc2ccccc2c1/C=N/O	0	0	0	32µM	0
NC(=O)CSC1=N/C(=C\c2ccco2)C(=O)N1c1ccc(OC(F)F)cc1	45µM	0	0	0	0
CC1=C(C#N)c2nc(N)c(C#N)c(C)c2/C1=C\c1ccc(-c2ccccc2C(=O)O)o1	25µM	0	0	0	0
CN1C(=O)C2(c3ccccc31)C1CCCC=C1C(C#N)=C(N)C2(C#N)C#N (stereo not drawn)	20µM	0	0	0	0
CCc1ccc(C(=O)c2cn(CC(=O)Nc3ccc4c(c3)OCCO4)c3ccc(CC)cc3c2=O)cc1	0	-	-	-	0
Cc1ccccc1NC(=O)CN1C(=O)CCn2nc(-c3cccn3C)cc21	0	-	-	-	0
O=C1c2ccccc2-c2nnc(-c3ccc(F)cc3)cc21	0	5µM	0	0	?
O=C(CN1C(=O)c2ccccc2C1=O)Nc1sc2c(c1C(=O)NCc1ccco1)CCCC2	0	0	0	0	0
CC(=O)Nc1ccc2sn(-c3ccccc3)c(=O)c2c1	-	-	0	0	?
COc1ccccc1-n1c(/C=C/c2c(C)n(C)c3ccccc23)nc2ccccc2c1=O	0	-	-	-	0
O=C(CN1CCN(c2ccc(Cl)cc2)CC1)c1ccc2c(c1)OCO2	?	0	0	0	0
COC(=O)C1=C(C(=O)OC)C(c2ccccc2O)c2sc(=O)[nH]c2S1 (stereo not drawn)	39.8µM	0	0	0	0
COc1ccc(CCNC(=O)c2cc(Nc3cc(C)cc(C)c3)nc3ccccc23)cc1OC	0	-	-	-	0
CC1=C(C(=O)Nc2cccc(C(F)(F)F)c2)C(c2ccccc2)n2ncnc2N1 (stereo not drawn)	0	-	-	-	0
C=CCc1ccccc1OCC(O)CN(C(C)C)C(C)C (stereo not drawn)	0	0	0	0	0
COc1cc(SC)ccc1C(=O)NNC(=O)c1cc(C)oc1C	0	-	0	13µM	?
O=C(CCN1CCCCC1c1cccnc1)NCc1ccccc1 (stereo not drawn)	35µM	0	0	0	0
CCCCc1c(C)c(C#N)c2nc3ccccc3n2c1Nc1c(C)n(C)n(-c2ccccc2)c1=O	0	0	0	0	0
COc1ccc(C(c2c(C)n(C)n(-c3ccccc3)c2=O)c2c(C)n(C)n(-c3ccccc3)c2=O)cc1O	0	0	-	-	0
O=C(c1ccc(Cl)cc1)[C@@H]1[C@@H]2C(=O)N(c3ccccc3)C(=O)[C@@H]2C2c3ccccc3C=NN21 (stereo partly drawn)	0	0	0	0	0
COc1cccc(/C=C(\C#N)C(=O)Nc2ccc(NC(C)=O)cc2)c1OC	0	-	-	-	0
COc1cc(/C=C2/CCCC(C(=O)C(F)(F)F)=C2O)ccc1O	35µM	0	0	0	0
CC(C)c1ccc(NC(=O)CSc2nc(=O)n(Cc3cccnc3)c3c2CCC3)cc1	0	-	-	-	0
COc1ccccc1N1CCN(c2nc(-c3ccc(C)cc3)nc3ccccc23)CC1	0	-	-	-	0
CC(C)NC(=O)CN1CCN(C(=O)CCl)CC1	?	0	0	0	0
SMILES	Sm TGR inh	LmPK inh	AMA1-RON2 inh	RE007 growth inh	Tb PYK inh
CCCc1c(O)nc(SC2CC(=O)N(c3cc(OC)ccc3OC)C2=O)[nH]c1=O (stereo not drawn)	0	0	0	0	0
CCOc1ccccc1NC(=O)C(C)N(c1ccccc1)S(C)(=O)=O (stereo not drawn)	0	-	-	-	0
O=C(OC1CCCCC1)c1ccc2c(c1)C1C=CCC1C(C(=O)O)N2 (stereo not drawn)	3.2µM	0	-	-	-
Cc1cccc(-c2nn(C(=S)Nc3ccccc3)cc2-c2ccnc3ccccc23)n1	-	-	-	-	0
CN1CCOc2ccc(S(=O)(=O)N3CCN(S(=O)(=O)c4c(F)cccc4F)CC3)cc21	0	-	-	-	-
Cc1ccc(CN2CCNC(=O)C2CC(=O)NCC(F)(F)F)o1 (stereo not drawn)	40µM	0	0	0	0
